Values without a mark were called inactive. Results filed as inconclusive are left out. The source made the active and inactive calls. Unless noted, the call rests on the fitted dose curve; in most records, active means well fitted curve in the direction sought with a large enough effect in the repeat runs; inconclusive means weak or mixed curves; inactive means flat fitted curve, though single readings scatter.

Experiment [1] can be described thus: qHTS assay to test for compound auto fluorescence at 535 nm (green) in HEK293 cells (AID 720680).
Experiment [2] is described as follows: qHTS assay to test for compound auto fluorescence at 460 nm (blue) in HEK293 cell free culture (AID 720681). Summed up:
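Blue fluorescence (Ex 405/Em 460 nm, triamterene-equivalent) was read immediately after pin transfer of compound or DMSO into medium (DMEM, 10% FBS) without cells.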

Experiment [3] is described as follows: qHTS assay to test for compound auto fluorescence at 535 nm (green) in HEK293 cell free culture (AID 720682). Summed up: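 DMEM + 10% FBS, cell-free; cpd or DMSO pinned in; Ex485/Em535 read; output as fluorescein-equivalent signal.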
Experiment [4] in a line: qHTS assay to test for compound auto fluorescence at 590 nm (red) in HEK293 cell free culture (AID 720683). The method in brief: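 Red-channel autofluorescence of compounds in culture medium (DMEM, 10% FBS), no cells, measured at 540/590 nm. Rose Bengal sodium is the reference fluorophore for equivalence.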
The nature of experiment [5]: qHTS assay to test for compound auto fluorescence at 590 nm (red) in HepG2 cell free culture (AID 720684). The method in brief: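 No cells present: MEM + 10% FBS only. Compound pinned in, red label read (540/590 nm). Activity = fluorescence equivalent to Rose Bengal sodium.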
Experiment [6] is described as follows: qHTS assay to test for compound auto fluorescence at 535 nm (green) in HepG2 cell free culture (AID 720686).
The nature of experiment [7]: qHTS assay to test for compound auto fluorescence at 460 nm (blue) in HepG2 cells (AID 720687). The method in brief:
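Blue-channel autofluorescence (Ex/Em 405/460 nm, triamterene-equivalent) was measured after 1 hr compound exposure at 37 C, 5% CO2. Cells were HepG2, plated overnight at 37 C in MEM plus 10% FBS.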

Experiment [8] deals with Glucocorticoid receptor (Homo sapiens) (UniProt P04150). Nature of the experiment: qHTS assay to identify small molecule agonists of the glucocorticoid receptor (GR) signaling pathway (AID 720691; active means well fitted activation curve with a large enough effect in the signal ratio in the repeat runs, not every such curve was filed as active; the % refers to the signal ratio). The method in brief:
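Cells: GR-bla HeLa, endogenous GR with stably integrated GRE-beta-lactamase reporter. Treatment 18 h, 37 C, compounds delivered in DMSO. Detection via LiveBLAzer B/G FRET substrate, 2 h RT, fluorescence intensity.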

Experiment [9] can be described thus: qHTS assay to test for compound auto fluorescence at 460 nm (blue) in HepG2 cell free culture (AID 720685). Summed up:
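Cell-free plates of MEM plus 10% FBS received 23 nL compound or DMSO vehicle; blue-channel (405/460 nm) intensity scored against triamterene as reference fluorophore.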

In experiment [10] the target is Glucocorticoid receptor (Homo sapiens) (UniProt P04150). The experiment in a line: qHTS assay to identify small molecule antagonists of the glucocorticoid receptor (GR) signaling pathway (AID 720692; active means well fitted inhibition curve with a large enough effect in the signal ratio in the repeat runs, not every such curve was filed as active; the % refers to the signal ratio; further: potency means the concentration at half of the fitted maximal effect). The method in brief: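 Quantitative HTS in antagonist format: HeLa cells expressing endogenous GR and a stably integrated GRE-bla reporter, stimulated with 5 nM dexamethasone (final) alongside test compounds for 18 h.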
Sequence of Glucocorticoid receptor (Homo sapiens) (P04150 whole entry, looked up): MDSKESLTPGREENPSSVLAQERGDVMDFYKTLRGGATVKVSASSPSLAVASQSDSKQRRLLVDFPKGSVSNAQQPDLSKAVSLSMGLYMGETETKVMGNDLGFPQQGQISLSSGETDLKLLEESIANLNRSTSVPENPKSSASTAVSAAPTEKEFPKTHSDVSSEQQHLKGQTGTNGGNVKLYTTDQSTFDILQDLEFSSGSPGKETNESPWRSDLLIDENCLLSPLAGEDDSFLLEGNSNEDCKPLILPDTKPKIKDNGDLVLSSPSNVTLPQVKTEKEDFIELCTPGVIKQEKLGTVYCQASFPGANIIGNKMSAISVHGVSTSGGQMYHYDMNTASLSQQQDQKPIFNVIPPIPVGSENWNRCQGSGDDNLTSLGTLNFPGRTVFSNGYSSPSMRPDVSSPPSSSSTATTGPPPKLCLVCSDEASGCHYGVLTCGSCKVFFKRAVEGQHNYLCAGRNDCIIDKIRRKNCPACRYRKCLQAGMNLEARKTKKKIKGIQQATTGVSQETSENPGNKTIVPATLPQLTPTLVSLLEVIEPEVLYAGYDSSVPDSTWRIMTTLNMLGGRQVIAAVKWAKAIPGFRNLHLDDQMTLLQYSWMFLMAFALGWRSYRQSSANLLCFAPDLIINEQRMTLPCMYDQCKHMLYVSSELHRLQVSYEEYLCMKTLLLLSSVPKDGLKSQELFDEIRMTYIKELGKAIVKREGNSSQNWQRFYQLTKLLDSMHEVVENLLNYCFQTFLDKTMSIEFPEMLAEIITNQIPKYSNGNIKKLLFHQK
On the % scale 0 is the no-effect control and ±100 the full control effect.

`O=C(Nc1ccc([N+](=O)[O-])cc1)Nc1ccc([N+](=O)[O-])cc1`: the result in experiment [1], in experiment [3], in [4], in [5] and in [6] was inactive. The Potency entry in experiment [2], in experiment [7] and in experiment [8] was “inactive” in each case.
With `CCOC(=O)OCC`, the result in experiment [1], in experiment [3], in [4] and in experiment [5] was inactive. For the same molecule, the Potency entry in [2], in experiment [9], in experiment [7], in [8] and in experiment [10] was “inactive” in each case.
Consider `NC(=O)Nc1ccc(Cl)c(Cl)c1`, for which the call in experiment [1], in experiment [3], in experiment [4], in [5] and in experiment [6] was inactive. Moreover, the Potency entry in [2] and in [7] was “inactive” in each case. Also, in [10], the Potency is 48.9 µM (active).
On to `CC(C)=CC=O`, for which the result in [1], in experiment [3], in [4], in experiment [5] and in [6] was inactive. Also, the Potency entry in [2], in experiment [7] and in experiment [8] was “inactive” each time.
As to `O=C(O)C(Cc1cc(I)c(O)c(I)c1)c1ccccc1` (stereo unspecified), the outcome in experiment [1], in experiment [3], in experiment [4] and in experiment [5] was inactive. Besides, the Potency result in experiment [2], in experiment [9], in [7] and in experiment [10] was “inactive” throughout.
Consider `CCOC(=O)c1ccccc1C`, for which the molecule was classed as inactive in experiment [1], in experiment [3], in [4] and in [5]. In addition, the Potency entry in experiment [2], in experiment [9], in [7], in experiment [8] and in experiment [10] was “inactive” throughout.
Turning to `CN(C)CCOC1=Cc2ccccc2Sc2ccc(Cl)cc21`, the call in experiment [1], in experiment [3], in experiment [4], in experiment [5] and in experiment [6] was inactive. Moreover, the Potency result in [2], in experiment [7] and in experiment [8] was “inactive” throughout.
For the molecule `c1cc[c]([Bi]([c]2ccccc2)[c]2ccccc2)cc1`, the molecule was called inactive in experiment [1], in experiment [3], in [4] and in experiment [5]. Further, the Potency result in experiment [2], in experiment [9], in experiment [7] and in experiment [8] was “inactive” each time. For the same molecule, the Potency in [10] was 19.5 µM (active).
`CCC(=O)OC/C=C/c1ccccc1`: the call in [1], in experiment [3], in [4] and in experiment [5] was inactive. In addition, the Potency result in experiment [2], in [9], in experiment [7] and in [10] was “inactive” each time.
In the case of `NCC1CCCC(CN)C1` (stereo unspecified), the result in experiment [1], in [3], in [4] and in experiment [5] was inactive. In addition, the Potency result in experiment [2], in experiment [9], in [7] and in experiment [10] was “inactive” throughout.
Take `CC(C)(CCl)c1ccccc1`: the result in experiment [1], in experiment [3], in experiment [4], in experiment [5] and in [6] was inactive. The Potency result in [2] and in experiment [7] was “inactive” in each case.
Regarding `O=c1[nH]c2ccc(S(=O)CCN3CCC(Cc4ccc(F)cc4)CC3)cc2o1` (stereo unspecified), the molecule was classed as inactive in experiment [1], in experiment [3], in experiment [4], in experiment [5] and in experiment [6]. In addition, the Potency result in experiment [2], in experiment [7] and in experiment [10] was “inactive” each time.
As to `CCCCN(CCCC)C(=S)SSC(=S)N(CCCC)CCCC`, the molecule was called inactive in experiment [1], in [3], in experiment [4], in experiment [5] and in experiment [6]. Moreover, the Potency result in [2] and in experiment [7] was “inactive” throughout.
Take `CCCCC(CC)COC(=O)COc1ccc(Cl)cc1C` (stereo unspecified): the call in experiment [1], in [3], in experiment [4], in experiment [5] and in [6] was inactive. The Potency result in experiment [2] and in experiment [7] was “inactive” each time.
On to `O=C(OCCOCCO)c1ccccc1Nc1cccc(C(F)(F)F)c1`, for which the fluorescence, % of fluorescein in experiment [1] was -0.0064% [at 18.6 µM]. Moreover, the fluorescence, % of fluorescent control in [2] was -0.158% [at 18.6 µM]; in experiment [4], -0.579% [at 18.6 µM]; in experiment [7], -0.0068% [at 18.6 µM]. In addition, the activity change in experiment [3] is 0.0151% [at 18.6 µM]. For the same molecule, the fluorescence, % of Rose Bengal in experiment [5] is -0.0242% [at 18.6 µM]. For the same molecule, in [6], the fluorescence, % of fluorescein control was 0.0209% [at 18.6 µM].
For the molecule `CN(C)C(=O)Nc1ccc(Oc2ccc(Cl)cc2)cc1`, the molecule was called inactive in experiment [1], in experiment [3], in [4], in [5] and in experiment [6]. Besides, the Potency result in [2] and in experiment [7] was “inactive” throughout.
Take `NC(=O)Cn1c(=O)cc(CCN2CCN(c3nccc4sccc34)CC2)c2ccc(F)cc21`: the call in [1], in experiment [3], in experiment [4] and in experiment [5] was inactive. Besides, the Potency entry in experiment [2], in experiment [9], in [7], in experiment [8] and in experiment [10] was “inactive” each time.
Take `CCCCC(CC)C(=O)OCCOCCOCCOCCOC(=O)C(CC)CCCC` (stereo unspecified): the outcome in [1], in experiment [3], in [4] and in experiment [5] was inactive. For the same molecule, the Potency result in experiment [2], in experiment [9], in experiment [7], in experiment [8] and in experiment [10] was “inactive” each time.
In the case of `CCOC(=O)[C@@H](C)Oc1ccc(Oc2nc3ccc(Cl)cc3o2)cc1`, the result in experiment [1], in experiment [3], in experiment [4], in experiment [5] and in experiment [6] was inactive. For the same molecule, the Potency result in experiment [2], in experiment [7] and in [8] was “inactive” each time.
On to `COc1cc2c(cc1OC)-c1cc(=Nc3c(C)cc(C)cc3C)n(C)c(=O)n1CC2`, for which the call in [1], in experiment [3], in experiment [4], in experiment [5] and in experiment [6] was inactive. The Potency result in experiment [2] and in experiment [7] was “inactive” throughout.
As to `COC(OC)(C(=O)c1ccccc1)c1ccccc1`, the result in experiment [1], in [3], in experiment [4], in experiment [5] and in [6] was inactive. The Potency entry in experiment [2], in [7], in experiment [8] and in [10] was “inactive” in each case.
With `CC1CN(c2cc3c(cc2F)c(=O)c(C(=O)O)cn3-c2ccc(F)cc2F)CCN1` (stereo unspecified), the call in [1], in [3], in [4], in [5] and in experiment [6] was inactive. For the same molecule, the Potency result in experiment [2], in experiment [7], in experiment [8] and in experiment [10] was “inactive” throughout.
For `COCCOC`, the molecule was classed as inactive in [1], in experiment [3], in experiment [4] and in experiment [5]. For the same molecule, the Potency entry in experiment [2], in experiment [9], in experiment [7], in [8] and in experiment [10] was “inactive” each time.

Values taken from PubChem BioAssay (Tox21).
